Compounds with a hit are over-represented: about 10% of the library has one in this group of screens.
NIH3T3 tox: cytotoxic compounds in NIH 3T3 cells; NIH 3T3 viability, CellTiter-Glo ATP luminescence, 48-72 h; Potency, µM (titrated, usually from 96.7 µM), without a hit: at the top dose activity change, negative = cytotoxicity, hits mostly inhibitors; 4.3% of 94,000 active; AID 1345082; also: % is scaled to controls: 0 for no effect and ±100 for the full control effect; nearly all actives have a fitted effect of over 55% in size
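Mouse fibroblast NIH 3T3 cells, 400 per well, received compound via pintool and were incubated for 48 or 72 hr prior to CellTiter-Glo ATP luminescence measurement.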
NPR1 antag: blocks ANP-stimulated signaling of human Npr1 receptor | P16066 | HEK293 hNpr1 GloSensor cGMP, ANP-stimulated luminescence | 1.6% of 76,000 active | Potency, µM (highest dose often 46.3 µM), without a hit: at the highest dose activity change, negative = inhibition, usual class: inhibitors | AID 1347048; calls by dose curve; also: % is scaled to controls: 0 for no effect and ±100 for the full control effect; nearly all actives have a fitted effect of over 60% in size
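Compound pre-incubated 30 min at room temperature on GloSensor-loaded HEK293 cells stably carrying hNpr1 and the pGS-40F cGMP biosensor. Stimulation uses hNppA at 0.1 nM final; luminescence is taken at baseline and 20 min post-agonist.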
HEK293 tox: kills HEK 293 cells; 6.6% of 94,000 active; HEK 293 viability, ATP luminescence (CellTiter-Glo), 48-72 h; Potency, µM (series often up to 115 µM), without a hit: at the highest dose activity change, negative = cytotoxicity, hits mostly inhibitors; also: % is scaled to controls: 0 for no effect and ±100 for the full control effect; nearly all actives have a fitted effect of over 60% in size
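HEK 293 cells at 250 cells/well were exposed to compounds by pintool transfer for 48 or 72 hr at 37 degree Celsius, 5% CO2. Viability was read as ATP-coupled luminescence with CellTiter-Glo after 10 min at room temperature.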
GPT2 inh: inhibitors of human GPT2 alanine aminotransferase | Recombinant GPT2, coupled pyruvate oxidase/HRP Amplex Red fluorescence | Potency, µM (series often up to 57.7 µM), without a hit: top-dose activity change, negative = inhibition, hits mostly inhibitors | 0.25% of 100,000 active; also: % is scaled to controls: 0 for no effect and ±100 for the full control effect; nearly all actives have a fitted effect of over 60% in size
Target sequence (Q8TD30 whole entry, looked up): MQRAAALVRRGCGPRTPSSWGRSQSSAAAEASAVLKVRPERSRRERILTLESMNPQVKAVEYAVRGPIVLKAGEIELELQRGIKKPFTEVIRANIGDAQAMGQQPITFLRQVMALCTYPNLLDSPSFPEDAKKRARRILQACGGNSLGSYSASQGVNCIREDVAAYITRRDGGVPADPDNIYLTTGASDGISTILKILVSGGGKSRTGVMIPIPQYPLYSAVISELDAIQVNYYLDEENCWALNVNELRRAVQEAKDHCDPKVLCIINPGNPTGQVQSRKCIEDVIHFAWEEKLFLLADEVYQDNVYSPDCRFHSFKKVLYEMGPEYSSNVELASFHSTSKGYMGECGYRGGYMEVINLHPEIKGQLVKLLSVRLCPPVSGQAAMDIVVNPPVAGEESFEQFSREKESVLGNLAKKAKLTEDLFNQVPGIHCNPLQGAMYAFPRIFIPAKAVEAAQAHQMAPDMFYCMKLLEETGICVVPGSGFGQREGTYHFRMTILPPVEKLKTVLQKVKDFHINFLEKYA
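Fluorescence read-out: pyruvate from GPT2 turnover coupled to pyruvate oxidase, HRP and Amplex Red (0.2mM ThPP, 0.2U/mL PO and HRP, 50uM Amplex final). Substrates 250uM a-KG, 2mM L-alanine; enzyme 10ng/uL; 30 min RT.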
FLuc inh-1: blocks purified firefly luciferase enzyme activity | P08659 | purified P. pyralis luciferase, luminescence, biochemical | Potency, µM (highest dose often 115 µM), usual class: inhibitors | 2.5% of 76,000 active | AID 1347043; also: % is scaled to controls: 0 for no effect and ±100 for the full control effect; nearly all actives have a fitted effect of over 65% in size
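Inhibitors were tested against purified firefly luciferase in a biochemical, low-substrate format (both substrates at 10uM) and luminescence measured with a CCD imager.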
FLuc SDR no ATP: binders stabilizing firefly luciferase, without ATP; shares compounds with FLuc inh-1; Potency, µM (doses to about 32.7 µM), for inactives: top-dose activation (signal gain), usual class: activators; AID 1963318; 7.8% of 1,300 active; Purified FLuc-C-HiBiT, Nano-Glo HiBiT luminescence, no ATP; also: nearly all actives have a fitted effect of over 55% in size
FLuc SDR ATP: binders stabilizing firefly luciferase, plus ATP; AID 1963319; 8.7% of 1,300 active; Potency, µM (doses to about 32.7 µM), inactives show top-dose activation (gain of signal), actives largely listed as activators; shares compounds with FLuc inh-1; purified FLuc-C-HiBiT + ATP, HiBiT complementation luminescence;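 also: signal reports ligand binding via conformational change of the enzyme rather than luciferase catalysis; % of control where 0% means no effect; nearly all actives have a fitted effect of over 55% in size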
FLuc inh-2: firefly luciferase enzyme inhibition | shares compounds with FLuc inh-1 | Potency, µM (highest dose often 32.7 µM), inactives show at the highest dose activity change, negative = inhibition, most hits filed as inhibitors | purified FLuc-C-HiBiT enzyme, luciferin luminescence | AID 1963320 | 42% of 1,300 active; also: % is scaled to controls: 0 for no effect and ±100 for the full control effect; nearly all actives have a fitted effect of over 70% in size
NPR1 antag cnf: hNpr1 antagonism, confirmation assay. shares compounds with NPR1 antag. HEK293 hNpr1 cGMP GloSensor luminescence, ANP-stimulated. Potency, µM (titrated, usually from 57.6 µM), for the others: at the top dose activity change, negative = inhibition, usual class: inhibitors. 76% of 1,400 active. AID 1347044; calls by dose curve; also: nearly all actives have a fitted effect of over 70% in size
NPR2 antag: antagonizes human Npr2, subtype selectivity check | shares compounds with NPR1 antag | 67% of 1,400 active | AID 1347046 | Potency, µM (top dose mostly 57.6 µM), without a hit: at the highest dose activity change, negative = inhibition, usual class: inhibitors | HEK293 hNpr2 GloSensor cGMP luminescence, CNP-stimulated; calls by dose curve; also: nearly all actives have a fitted effect of over 70% in size
FLuc counter: counter-screen for Npr1 antagonists: firefly luciferase inhibitors | shares compounds with NPR1 antag | purified FLuc enzyme, luminescence, Km substrate | Potency, µM (doses to about 57.6 µM), for the others: top-dose activity change, negative = inhibition, hits mostly inhibitors | 0.7% of 1,400 active | AID 1347047; also: 0% is about no effect
GloSensor cGMP: reduces cGMP signal in GloSensor control cells; shares compounds with NPR1 antag; HEK293 GloSensor cGMP, SNP-stimulated, luminescence; Potency, µM (top dose mostly 57.6 µM), for inactives: at the highest dose activity change, negative = inhibition, hits mostly inhibitors; 69% of 1,400 active; AID 1347051; calls by dose curve; also: % is scaled to controls: 0 for no effect and ±100 for the full control effect; nearly all actives have a fitted effect of over 70% in size
* = called active by the depositor; i = inactive; u = inconclusive; x = no result given; [ ] = remark or other dose. Unless noted, calls follow the shape of the dose curve; as a rule, active = well fitted curve in the direction sought with a large enough effect; inconclusive = small, poorly fitted or top-dose-only effect, or another doubt; inactive = no such curve, though single readings can be large; an effect the other way counts as inactive or inconclusive. Potency is read from the fitted curve at half-maximal effect.

SMILES	NIH3T3 tox	NPR1 antag	HEK293 tox	GPT2 inh	FLuc inh-1	FLuc SDR no ATP	FLuc SDR ATP	FLuc inh-2	others
Cn1nc(C2CCCC2)cc1[C@H]1CN2CC[C@H]1C[C@@H]2CNC(=O)c1ccc2c(c1)OCO2	u	-0.4%	u	i	i	x	x	x
COc1cc2c(cc1-c1ccc(CO)cc1)NC(=O)C21CCN(C)CC1	x	x	x	x	x	15.2%[49.3 µM]	10.5%[49.3 µM]	u
CN1CCNc2cc(Nc3ccc(F)cc3)ncc2C1	u	-13.8%[70.6 µM]	u	-1.7%[88.5 µM]	3.16µM*	26.3%[65.7 µM]	19.8%[65.7 µM]	20.2µM*
CC1CCN(C[C@H]2CN3CC[C@H]2C[C@@H]3CNC(=O)c2ccc3c(c2)OCO3)CC1	u	-2.9%[70.6 µM]	-9.6%[172 µM]	-5.6%[88.5 µM]	i	x	x	x
O=C(Nc1ccccc1)Nc1ccc2n(c1=O)C[C@H]1C[C@@H]2CN(C(=O)c2ccccc2)C1	u	-4.8%[70.6 µM]	u	4.3%[88.5 µM]	14.1µM*	u	16.7%[49.3 µM]	u
COc1nc2ccccc2cc1CN1CCC2(C1)CN(C)C(=O)O2 (stereo not drawn)	-28.7%	-0.2%	u	-23.7%	i	x	x	x
Cc1ccnc(N2CC3CCC(C2)N3CC(F)(F)F)c1[N+](=O)[O-]	-19.2%	x	u	i	x	x	x	x
COc1ccc(NC(=O)NC[C@H]2C[C@@H]3CCN2C[C@@H]3c2cc(C3CCCC3)nn2C)cc1	u	-7.5%	u	i	i	x	x	x
CN1CCNc2cc(Nc3ccc(F)c(Cl)c3)ncc2C1	50.1µM*	u	u	-0.7%[88.5 µM]	0.794µM*	19.8%[49.3 µM]	15.9%[49.3 µM]	12.8µM*
COc1ccc(C(=O)c2c(C)n(CCN3CCOCC3)c3cc(I)ccc23)cc1	x	x	x	i	x	x	x	x
COc1cc2c(cc1Oc1ccccc1)NC(=O)C21CCN(c2cnccn2)CC1	u	-20.7%[70.6 µM]	u	-1.8%[88.5 µM]	i	x	x	x	NPR1 antag cnf=u;NPR2 antag=u;FLuc counter=3.0%[86.2 µM];GloSensor cGMP=u
CC(C)S(=O)(=O)N1CC[C@@H]2COCCN(C)[C@@H]2C1	2.4%	-0.5%	-2.1%	i	i	x	x	x
CC(C)CN1CCNc2cc(-c3ccccc3)ncc2C1	u	-21.7%[70.6 µM]	u	0.2%[88.5 µM]	3.98µM*	18.1%[65.7 µM]	13.2%[65.7 µM]	u
CN1CCNc2cc(Nc3ccncc3)ncc2C1	u	6.8%[70.6 µM]	u	-18.4%[88.5 µM]	i	x	x	x
COc1ccc(-n2cc(C3=CCN(CCN4CCOCC4)CC3)cn2)cc1	u	u	u	-8.5%	4.47µM*	u	u	9.89µM*

Source: PubChem (National Center for Advancing Translational Sciences (NCATS))
